Bioassay records as filed in PubChem BioAssay.
This is a sample that favours compounds with a hit; in the whole collection about 12% have one here.
USP30 inh – human USP30 deubiquitinase inhibition; Q70CQ3; purified USP30, Ub-rhodamine cleavage fluorescence; inhibition, % at 25 µM; 47,000 tested, 5.3% active
USP10 inh – blocks human USP10 ubiquitin-rhodamine cleavage; Q14694; 47,000 tested, 1.1% active; inhibition, % at 20 µM; AID 1645856; purified USP10, Ub-rhodamine fluorescence, 60 min
UCHL1 block – human UCHL1 deubiquitinase inhibition | P09936 | purified UCHL1, Ub-rhodamine cleavage fluorescence | inhibition, % at 20 µM | 47,000 tested, 0.2% active
USP8 block – inhibitors of human USP8 deubiquitinase. 47,000 tested, 4.2% active. purified USP8, Ub-rhodamine cleavage fluorescence, 30 min. P40818. inhibition, % at 20 µM
USP17 inh – human USP17-like deubiquitinase inhibition. purified USP17, Ub-rhodamine cleavage fluorescence, 3 h. inhibition, % at 50 µM. 47,000 tested, 6.5% active. AID 1645855
USP7 inh – inhibitors of human USP7 deubiquitinase. Q93009. inhibition, % at 20 µM. purified USP7, Ub-rhodamine cleavage fluorescence. 47,000 tested, 0.3% active. AID 1645854
Active calls of the source: *; i = inactive. Rule as the data show it: active = inhibition above about 30%; inactive = the rest.

SMILES	USP30 inh	USP10 inh	UCHL1 block	USP8 block	USP17 inh	USP7 inh
COCCN1CCN(c2ccc3ccc(C(=O)NCc4ccncc4)cn23)CC1	-452.9	-6.0	-23.4	-9.4	-111.3	-25.8
CCCOc1ccc(C2CN3C(=O)CN(Cc4ccco4)C(=O)[C@]3(C)c3[nH]c4ccccc4c32)cc1OC (some centres undefined)	10.4	5.0	12.3	-29.3	1.4	15.2
CCn1nnc(NCc2ccc(OCc3ccc(Cl)nc3)c(OC)c2)n1	-19.4	1.0	-0.5	-1.8	-20.1	-2.6
C[C@H](NC(=O)[C@@H]1Cc2c([nH]c3ccccc23)C2c3ccccc3C(=O)N21)C(=O)NCCc1ccccc1 (some centres undefined)	-97.3	-7.3	-7.4	-17.0	-29.2	-15.9
COc1cc(Cl)c(C)cc1-n1cc(C(=O)c2cc(Cl)ccc2O)cc(C#N)c1=O	-226.2	-6.6	-26.2	4.6	-26.0	-13.0
CC(=O)N[C@@]12CN(C)CC[C@@H]1CN(C(=O)c1ccc3c(c1)OCCO3)C2	-0.5	-1.3	-0.1	-0.4	1.0	3.7
O=C(CCCn1c(=O)c2cc(Cl)ccc2n(CC(=O)Nc2cccc(F)c2)c1=O)NCc1ccco1	11.6	28.4	-2.9	30.3*	0.4	-2.7
Cc1ncoc1C(=O)N1CCCCC1c1ncc(Cc2ccccc2)o1 (centres undefined)	4.9	-0.7	-0.7	-0.1	-8.4	-11.5
Cc1ccc2c(c1)c(=O)c(C(=O)c1ccccc1)cn2CC(=O)Nc1ccc2c(c1)OCO2	2.9	30.8*	-0.6	70.8*	5.4	23.3
COc1ccc(OC)c(CC(=O)NC2CC3(CCOCC3)Oc3ccccc32)c1 (centres undefined)	43.7*	1.1	2.7	10.6	21.4	-0.5
CCCCC(C)/C=C(C)/C=C(\C)C(N)=O (centres undefined)	32.1*	7.5	7.5	5.9	26.8	4.5
COc1ccccc1N1C(=O)c2ccccc2NC1c1c(C)nn(C2CCS(=O)(=O)C2)c1Cl (centres undefined)	6.7	2.8	4.4	12.1	7.2	0.8
CCOC(=O)COc1nc(-c2cccs2)cc(C(F)(F)F)c1C#N	10.1	5.4	2.2	2.7	21.5	-0.4
Cc1c(O)cc(O)cc1O	-167.2	-11.1	-155.2	-331.9	54.4*	-138.3
Cc1cccc(NCc2cc(=O)n3cccc(C)c3n2)c1C	-133.8	-5.0	-2.7	-6.4	-40.3	-0.8
Cc1cc(NC(=O)CSc2ncc(-c3cccc([N+](=O)[O-])c3)n2-c2cccc(Cl)c2)no1	19.5	63.5*	-2.4	55.5*	9.7	11.6
Cc1ccc2c(c1)c(=O)c(C(=O)c1ccc(F)cc1)cn2CC(=O)Nc1ccc2c(c1)OCCO2	-2.1	9.2	3.2	-6.2	69.9*	5.7
CC(C)Cn1c(=O)c2nscc2n(CC(=O)Nc2ccccc2)c1=O	-27.9	-9.1	14.8	62.7*	26.1	-42.3
CCS(=O)(=O)N1CCOC2(CCCN(c3ncc(F)cn3)C2)C1 (centres undefined)	-15.1	-0.1	-2.4	-40.6	-12.2	-3.0
Cc1nc(-c2noc3ccc(C(=O)N4CCCC4)cc23)co1	30.5*	-1.3	0.0	-34.6	1.0	6.3
O=[N+]([O-])c1ccc2nc3c(c(-c4ccccc4)c2c1)CNCC3	-13.5	-3.5	-0.2	82.4*	48.4*	-132.3
Cn1c(SCC(=O)NCc2ccccc2)nnc1-c1cc2ccccc2o1	-22.2	5.2	4.3	30.4*	18.1	-1.8
Cc1nc(CC(=O)Nc2cc(F)cc(F)c2)sc1C(=O)NC1CC1	-61.0	-3.3	5.3	60.8*	24.0	-4.5
Cc1ccc(NC(=O)Cn2c(=O)n(Cc3ccncc3)c(=O)c3ncccc32)cc1Cl	-18.1	-3.6	-0.7	-7.4	16.1	-9.4
O=c1c(NCCCN2CCCC2)nc2ccncc2n1Cc1ccccc1	-0.1	-4.7	1.1	-3.2	58.1*	-28.3
CCOc1ccc2[nH]c3c(N4CC(C)CC(C)C4)ncnc3c2c1 (centres undefined)	-28.0	5.9	6.9	-0.2	-16.3	3.7
COCCCNC(=O)Cn1c(=O)n(C2CCCC2)c(=O)c2ccccc21	12.1	-0.3	0.4	10.1	2.6	-11.4
